Measured values from the supplement of paper PMC10849652.
Of roughly 7,900 targets only a part is listed; those with a hit were picked by preference. About 0.6% of all pairs of compound and target were hits. Unmarked numbers belong to inactive results.

Tests used:
Assay in all cases: log2 fold change, soluble protein after heating vs DMSO (PISA); higher = thermal stabilisation; K562 cells, 10 uM, 30 min; active = over 0.2 and 3.5 SD of the protein, either way, in both replicates (recomputed)
bafetinib = compound: Cc1ccc(NC(=O)c2ccc(CN3CC[C@H](N(C)C)C3)c(C(F)(F)F)c2)cc1Nc1nccc(-c2cncnc2)n1 [bafetinib]
Outline: (§1)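 K562 cells at 2×10^6 cells/mL were given 10 μM compound for 30 min. Aliquots then went through 3 min of heating across 48°C-58°C, were pooled, and were extracted in PBS with 0.5% NP-40 at 4°C, and the supernatant after 21,000xg for 90 min was quantified by TMTpro 16plex LC-MS/MS with channel sums equalised. Thermal stability relative to control samples, from duplicates, is given as log2 fold change.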

[1] = compound: Cc1cccc(CC(=O)N2CCc3c2ccc(-c2cn(C)c4ncnc(N)c24)c3F)n1
Outline: as §1

nilotinib = compound: Cc1cn(-c2cc(NC(=O)c3ccc(C)c(Nc4nccc(-c5cccnc5)n4)c3)cc(C(F)(F)F)c2)cn1 [nilotinib]
Outline: as §1

[2] = compound: Cc1nc(Nc2n[nH]c3c2CN(C(=O)N[C@H](CN(C)C)c2ccccc2)C3(C)C)c2sccc2n1
Outline: as §1

dasatinib = compound: Cc1nc(Nc2ncc(C(=O)Nc3c(C)cccc3Cl)s2)cc(N2CCN(CCO)CC2)n1 [dasatinib]
Outline: as §1

[3] = compound: Cc1ncc(-c2ccnc(Nc3ccc(S(C)(=O)=O)cc3)n2)n1C(C)C
Outline: as §1

[4] = compound: Cn1cc(-c2ccc3c(c2)CCN3C(=O)Cc2cccc(C(F)(F)F)c2)c2c(N)ncnc21
Outline: as §1

[5] = compound: Cn1cc(-c2ccc3nnc(C(F)(F)c4ccc5ncccc5c4)n3n2)cn1
Outline: as §1

tipifarnib = compound: Cn1cncc1[C@@](N)(c1ccc(Cl)cc1)c1ccc2c(c1)c(-c1cccc(Cl)c1)cc(=O)n2C [tipifarnib]
Outline: as §1

mubritinib = compound: FC(F)(F)c1ccc(/C=C/c2nc(COc3ccc(CCCCn4ccnn4)cc3)co2)cc1 [mubritinib]
Outline: as §1

Chain of UniProt Q9H2M9 (Q9H2M9 whole entry, looked up): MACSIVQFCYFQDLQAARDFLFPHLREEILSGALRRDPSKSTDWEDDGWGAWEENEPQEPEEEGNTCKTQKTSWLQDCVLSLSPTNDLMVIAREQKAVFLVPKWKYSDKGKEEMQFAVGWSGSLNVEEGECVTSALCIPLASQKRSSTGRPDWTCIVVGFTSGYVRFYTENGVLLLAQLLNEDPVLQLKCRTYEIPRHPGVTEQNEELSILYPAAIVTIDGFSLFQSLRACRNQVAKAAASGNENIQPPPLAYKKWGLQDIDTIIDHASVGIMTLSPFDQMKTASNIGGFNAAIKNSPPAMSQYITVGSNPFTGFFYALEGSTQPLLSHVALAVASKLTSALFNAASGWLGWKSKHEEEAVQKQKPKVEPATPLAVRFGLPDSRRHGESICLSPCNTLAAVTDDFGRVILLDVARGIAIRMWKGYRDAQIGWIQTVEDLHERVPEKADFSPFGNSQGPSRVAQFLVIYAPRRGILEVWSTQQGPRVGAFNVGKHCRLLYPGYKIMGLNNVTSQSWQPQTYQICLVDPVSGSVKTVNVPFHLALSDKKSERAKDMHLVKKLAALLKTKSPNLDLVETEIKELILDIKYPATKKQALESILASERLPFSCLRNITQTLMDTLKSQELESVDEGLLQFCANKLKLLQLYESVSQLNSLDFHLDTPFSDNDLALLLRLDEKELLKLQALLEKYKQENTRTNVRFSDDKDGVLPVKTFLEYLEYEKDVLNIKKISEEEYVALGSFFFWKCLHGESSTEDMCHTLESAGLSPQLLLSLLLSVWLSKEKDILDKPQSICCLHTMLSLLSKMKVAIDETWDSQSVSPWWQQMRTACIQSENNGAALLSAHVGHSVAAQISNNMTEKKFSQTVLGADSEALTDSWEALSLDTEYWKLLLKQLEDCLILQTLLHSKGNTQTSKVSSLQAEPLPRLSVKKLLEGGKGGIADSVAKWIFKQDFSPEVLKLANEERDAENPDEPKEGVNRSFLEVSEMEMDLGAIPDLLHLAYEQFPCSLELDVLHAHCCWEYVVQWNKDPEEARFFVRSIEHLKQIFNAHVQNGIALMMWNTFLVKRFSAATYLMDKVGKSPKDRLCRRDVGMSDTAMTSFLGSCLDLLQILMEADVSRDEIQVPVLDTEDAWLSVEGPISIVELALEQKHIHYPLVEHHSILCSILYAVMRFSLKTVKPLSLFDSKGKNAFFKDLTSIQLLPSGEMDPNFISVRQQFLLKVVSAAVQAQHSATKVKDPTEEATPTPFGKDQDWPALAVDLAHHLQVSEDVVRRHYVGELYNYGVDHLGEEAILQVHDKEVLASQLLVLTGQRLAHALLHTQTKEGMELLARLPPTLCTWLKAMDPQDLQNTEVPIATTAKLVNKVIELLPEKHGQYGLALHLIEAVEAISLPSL
Chain of UniProt Q8NBN7 (Q8NBN7 whole entry, looked up): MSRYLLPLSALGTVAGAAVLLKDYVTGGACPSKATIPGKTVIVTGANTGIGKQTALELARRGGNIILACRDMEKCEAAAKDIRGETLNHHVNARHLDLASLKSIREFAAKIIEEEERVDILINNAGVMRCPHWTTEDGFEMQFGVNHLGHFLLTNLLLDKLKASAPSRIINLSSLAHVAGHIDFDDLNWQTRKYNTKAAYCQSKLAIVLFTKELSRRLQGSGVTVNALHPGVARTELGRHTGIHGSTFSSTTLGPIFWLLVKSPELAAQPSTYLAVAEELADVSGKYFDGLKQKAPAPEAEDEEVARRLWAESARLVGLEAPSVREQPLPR
Chain of UniProt O75116 (O75116 whole entry, looked up): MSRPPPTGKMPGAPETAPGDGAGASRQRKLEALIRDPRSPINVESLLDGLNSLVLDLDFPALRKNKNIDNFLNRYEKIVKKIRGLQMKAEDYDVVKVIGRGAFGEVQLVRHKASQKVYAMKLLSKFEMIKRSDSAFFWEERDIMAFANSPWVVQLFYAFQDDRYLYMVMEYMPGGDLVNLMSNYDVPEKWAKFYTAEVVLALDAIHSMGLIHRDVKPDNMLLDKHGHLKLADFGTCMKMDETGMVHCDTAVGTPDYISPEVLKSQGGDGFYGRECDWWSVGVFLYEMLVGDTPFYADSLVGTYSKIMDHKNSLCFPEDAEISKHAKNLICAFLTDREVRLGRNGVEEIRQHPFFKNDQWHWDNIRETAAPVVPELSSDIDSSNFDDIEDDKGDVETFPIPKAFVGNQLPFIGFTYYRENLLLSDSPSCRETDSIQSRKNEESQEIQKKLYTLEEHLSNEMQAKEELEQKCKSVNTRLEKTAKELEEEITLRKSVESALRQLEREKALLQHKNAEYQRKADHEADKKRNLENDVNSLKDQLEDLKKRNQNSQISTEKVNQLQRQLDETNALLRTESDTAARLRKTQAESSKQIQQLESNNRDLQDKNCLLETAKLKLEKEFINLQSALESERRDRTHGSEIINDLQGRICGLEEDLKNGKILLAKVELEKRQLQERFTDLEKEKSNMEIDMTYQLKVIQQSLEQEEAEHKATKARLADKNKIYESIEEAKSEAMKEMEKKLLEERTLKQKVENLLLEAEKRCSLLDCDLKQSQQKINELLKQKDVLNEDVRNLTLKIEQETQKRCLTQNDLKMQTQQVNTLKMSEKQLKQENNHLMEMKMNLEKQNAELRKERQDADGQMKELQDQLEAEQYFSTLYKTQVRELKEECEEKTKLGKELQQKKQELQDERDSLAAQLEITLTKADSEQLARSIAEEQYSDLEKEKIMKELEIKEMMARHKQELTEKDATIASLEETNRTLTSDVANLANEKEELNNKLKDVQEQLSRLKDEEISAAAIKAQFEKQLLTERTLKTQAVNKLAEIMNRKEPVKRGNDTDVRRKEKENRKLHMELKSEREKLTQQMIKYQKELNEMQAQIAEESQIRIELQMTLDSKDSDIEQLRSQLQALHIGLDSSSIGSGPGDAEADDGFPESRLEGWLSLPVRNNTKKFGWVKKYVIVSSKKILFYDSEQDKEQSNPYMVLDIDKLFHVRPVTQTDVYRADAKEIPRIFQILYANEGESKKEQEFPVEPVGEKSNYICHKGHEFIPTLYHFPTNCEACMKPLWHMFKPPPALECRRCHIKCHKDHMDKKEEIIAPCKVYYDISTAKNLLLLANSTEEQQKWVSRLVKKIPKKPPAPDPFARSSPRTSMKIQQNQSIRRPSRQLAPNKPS
Chain of UniProt Q99643 (Q99643 whole entry, looked up): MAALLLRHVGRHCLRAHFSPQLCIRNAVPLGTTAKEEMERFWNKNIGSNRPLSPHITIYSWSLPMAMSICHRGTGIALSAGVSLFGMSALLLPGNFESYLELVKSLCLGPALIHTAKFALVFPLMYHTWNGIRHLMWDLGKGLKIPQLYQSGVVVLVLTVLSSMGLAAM
Chain of UniProt Q5VZM2 (Q5VZM2 whole entry, looked up): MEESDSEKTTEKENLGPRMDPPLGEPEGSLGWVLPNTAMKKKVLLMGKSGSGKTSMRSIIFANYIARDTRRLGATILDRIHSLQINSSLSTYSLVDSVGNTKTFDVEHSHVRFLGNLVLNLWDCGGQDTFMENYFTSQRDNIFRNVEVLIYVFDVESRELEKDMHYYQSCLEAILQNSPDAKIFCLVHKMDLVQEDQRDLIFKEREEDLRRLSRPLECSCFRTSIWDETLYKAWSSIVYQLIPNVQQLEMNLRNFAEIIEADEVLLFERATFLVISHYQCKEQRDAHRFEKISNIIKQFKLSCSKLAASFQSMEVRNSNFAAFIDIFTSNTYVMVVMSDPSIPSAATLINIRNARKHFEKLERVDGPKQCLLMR
Chain of UniProt Q7L4I2 (Q7L4I2 whole entry, looked up): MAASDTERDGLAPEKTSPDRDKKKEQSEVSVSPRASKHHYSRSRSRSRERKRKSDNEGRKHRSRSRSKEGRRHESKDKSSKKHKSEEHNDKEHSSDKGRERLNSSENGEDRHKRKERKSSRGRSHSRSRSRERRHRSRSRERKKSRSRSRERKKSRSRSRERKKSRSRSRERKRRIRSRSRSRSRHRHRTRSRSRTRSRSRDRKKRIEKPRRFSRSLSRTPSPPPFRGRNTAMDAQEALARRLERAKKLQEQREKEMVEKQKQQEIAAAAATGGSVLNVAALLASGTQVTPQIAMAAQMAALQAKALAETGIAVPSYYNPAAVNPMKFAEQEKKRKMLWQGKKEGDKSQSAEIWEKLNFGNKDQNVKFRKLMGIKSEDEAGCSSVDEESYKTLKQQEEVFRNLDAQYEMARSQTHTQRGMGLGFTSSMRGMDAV
Chain of UniProt O95470 (O95470 whole entry, looked up): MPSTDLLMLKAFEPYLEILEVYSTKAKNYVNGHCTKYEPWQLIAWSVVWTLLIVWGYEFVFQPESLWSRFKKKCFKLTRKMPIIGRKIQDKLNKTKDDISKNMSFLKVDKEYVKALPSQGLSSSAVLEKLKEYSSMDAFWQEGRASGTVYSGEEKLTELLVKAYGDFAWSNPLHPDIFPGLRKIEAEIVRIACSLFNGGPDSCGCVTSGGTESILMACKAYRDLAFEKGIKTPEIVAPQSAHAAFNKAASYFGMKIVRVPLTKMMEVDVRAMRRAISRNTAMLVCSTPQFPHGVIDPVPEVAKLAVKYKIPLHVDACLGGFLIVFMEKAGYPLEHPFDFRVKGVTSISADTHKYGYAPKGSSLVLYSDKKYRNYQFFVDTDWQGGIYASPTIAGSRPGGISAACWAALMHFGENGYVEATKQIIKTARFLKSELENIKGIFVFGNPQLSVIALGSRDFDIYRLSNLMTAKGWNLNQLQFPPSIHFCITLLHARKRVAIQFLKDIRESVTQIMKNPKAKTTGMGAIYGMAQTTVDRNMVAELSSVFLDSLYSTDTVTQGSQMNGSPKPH
Chain of UniProt Q8N0T1 (Q8N0T1 whole entry, looked up): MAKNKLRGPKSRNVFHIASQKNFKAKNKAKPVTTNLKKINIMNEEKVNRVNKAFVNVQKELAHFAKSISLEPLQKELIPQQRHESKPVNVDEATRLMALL
Chain of UniProt Q8N5L8 (Q8N5L8 whole entry, looked up): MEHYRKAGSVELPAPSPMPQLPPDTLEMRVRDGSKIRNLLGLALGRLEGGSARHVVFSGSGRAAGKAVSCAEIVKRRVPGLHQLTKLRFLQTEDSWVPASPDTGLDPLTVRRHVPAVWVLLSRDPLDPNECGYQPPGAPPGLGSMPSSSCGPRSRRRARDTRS

| Target | log2 fold change (bafetinib) | log2 fold change [1] | log2 fold change (nilotinib) | log2 fold change [2] | log2 fold change (dasatinib) | log2 fold change [3] | log2 fold change [4] | log2 fold change [5] | log2 fold change (tipifarnib) | log2 fold change (mubritinib) |
| --- | --- | --- | --- | --- | --- | --- | --- | --- | --- | --- |
| RRAGB (UniProt Q5VZM2) | -0.079 | -0.045 | 0.031 | -0.003 | 0.041 | 0.009 | 0.06 | 0.043 | -0.025 | 0.037 |
| RAC3 (UniProt P60763) | 0.015 | -0.221 | 0.03 | 0.036 | -0.169 | -0.016 | 0.107 | 0.064 | 0.03 | -0.008 |
| ROCK1 (UniProt Q13464) | -0.017 | -0.006 | -0.03 | 0.007 | -0.028 | 0.034 | -0.006 | 0.01 | -0.037 | 0.062 |
| RABGGTA (UniProt Q92696) | -0.019 | 0.027 | 0.033 | -0.088 | 0.076 | -0.076 | 0.089 | -0.015 | 0.08 | 0.002 |
| RGS10 (UniProt O43665) | -0.08 | 0.032 | -0.057 | 0.002 | -0.034 | 0.009 | 0.126 | -0.031 | -0.043 | -0.019 |
| RAB3GAP2 (UniProt Q9H2M9) | 0.059 | 0.091 | -0.026 | -0.088 | -0.14 | 0.006 | -0.077 | -0.029 | -0.046 | -0.087 |
| RAP1GDS1 isoform 5 (UniProt P52306) | 0.097 | 0.07 | -0.077 | -0.105 | -0.083 | 0.042 | -0.005 | 0.03 | -0.041 | 0.026 |
| SCG3 (UniProt Q8WXD2) | 0.075 | -0.027 | 0.172 | -0.098 | 0.151 | -0.032 | 0.147 | -0.037 | 0.044 | -0.01 |
| RAB5C isoform 2 (UniProt P51148) | -0.005 | -0.021 | 0.019 | -0.019 | 0.014 | -0.003 | 0.043 | -0.027 | 0.006 | 0.031 |
| SH3GLB2 (UniProt Q9NR46) | -0.029 | 0.044 | -0.051 | -0.15 | -0.147 | -0.066 | 0.006 | -0.1 | -0.091 | 0.098 |
| SGPL1 (UniProt O95470) | 0.009 | -0.013 | 0.024 | -0.017 | 0.016 | -0.029 | -0.005 | -0.071 | 0.151 | 0.034 |
| RNF41 (UniProt Q9H4P4) | -0.09 |  |  |  |  |  |  |  |  |  |
| RPS25 (UniProt P62851) | 0.259 | -0.007 | 0.015 | 0.174 | 0.07 | -0.032 | -0.177 | -0.077 | 0.062 | -0.068 |
| RBIS (UniProt Q8N0T1) | 0.012 | -0.058 | -0.058 | 0.101 | 0.008 | -0.079 | 0.023 | 0.004 | -0.02 | 0.021 |
| RNASET2 (UniProt O00584) | -0.261 (active) | -0.006 | 0.016 | -0.002 | -0.031 | -0.034 | -0.065 | 0.027 | 0.067 | 0.021 |
| RSRC2 (UniProt Q7L4I2) | -0.091 | -0.091 | 0 | -2.11 (active) | 0.002 | -0.028 | -0.007 | -0.056 | 0.012 | 0.02 |

| Target | log2 fold change (bafetinib) | log2 fold change [1] | log2 fold change (nilotinib) | log2 fold change [2] | log2 fold change (dasatinib) | log2 fold change [3] | log2 fold change [4] | log2 fold change [5] | log2 fold change (tipifarnib) | log2 fold change (mubritinib) |
| --- | --- | --- | --- | --- | --- | --- | --- | --- | --- | --- |
| RDH13 (UniProt Q8NBN7) | -0.068 | -0.03 | 0.011 | -0.044 | -0.131 | 0.019 | 0.027 | 0.016 | 0.022 | -0.032 |
| SCAMP2 (UniProt O15127) | -0.113 | -0.125 | 0.084 | -0.107 | -0.027 | 0.058 | 0.11 | 0.062 | -0.061 | 0.046 |
| RPS2 (UniProt P15880) | 0.284 | 0 | 0 | 0.198 | 0.13 | -0.035 | -0.216 | -0.105 | 0.077 | -0.095 |
| SAMD4B (UniProt Q5PRF9) | -0.436 | 0.125 | -0.167 | -0.312 | -0.296 | 0.002 | -0.072 | -0.042 | 0.09 |  |
| ROCK2 (UniProt O75116) | -0.033 | -0.006 | -0.05 | -0.202 | -0.064 | 0.009 | -0.091 | 0.014 | -0.008 | 0.013 |
| RPP25L (UniProt Q8N5L8) | 0.143 | -0.04 | 0.044 | -0.087 | 0.09 | -0.031 | -0.058 | 0.004 | 0.044 | -0.004 |
| RSPRY1 (UniProt Q96DX4) | 0.052 | -0.05 | 0.012 | -0.037 | -0.036 | 0.01 | 0.007 | -0.049 | 0.093 | -0.039 |
| RPS27A (UniProt P62979) | 0.147 | 0.023 | 0.056 | 0.2 | 0.119 | 0.007 | -0.172 | 0 | 0.079 | -0.121 |
| RPS3 (UniProt P23396) | 0.219 | -0.004 | -0.009 | 0.193 | 0.063 | -0.056 | -0.132 | -0.028 | 0.075 | -0.045 |
| RBM12 (UniProt Q9NTZ6) | 0.026 | 0.046 | -0.108 | -0.227 | -0.287 | -0.09 | 0.048 | 0.015 | -0.061 | 0.032 |
| RRP9 (UniProt O43818) | -0.02 | -0.103 | 0.046 | -0.042 | 0.106 | -0.107 | -0.062 | -0.102 | 0.074 | -0.046 |
| SLC1A5 (UniProt Q15758) | 0.041 | 0.004 | 0.067 | 0.023 | 0.023 | 0.014 | 0.035 | -0.032 | 0.026 | 0.052 |
| SCAF8 isoform 2 (UniProt Q9UPN6) | -0.024 | 0.019 | -0.032 | -0.208 | -0.212 | 0.069 | 0.064 | 0.008 | -0.027 | 0.023 |
| SDHC (UniProt Q99643) | 0 | -0.127 | 0.007 | 0.068 | 0.028 | -0.056 | -0.011 | -0.024 | 0.211 | 0.02 |
| RBM8A (UniProt Q9Y5S9) | -0.013 | -0.014 | -0.047 | -0.063 | 0.001 | 0.126 | -0.02 | 0.065 | 0.019 | 0.013 |
